From PubChem
An excerpt weighted towards active compounds, which were near 8% of everything screened.
Lassa entry = Lassa virus entry inhibition; Lassa virus pseudotyped entry inhibition, cell-based qHTS; Potency, µM (highest dose often 49.2 µM), inactives show at the highest dose activity change, negative = inhibition, hits mostly inhibitors; actives 4.1% (n = 18,000); AID 720533
MARV entry inh = blocks Marburg virus binding or cell entry; Marburg virus pseudotype entry/binding inhibition, cell-based; Potency, µM (series often up to 49.2 µM), without a hit: top-dose activity change, negative = inhibition, usual class: inhibitors; actives 6.5% (n = 18,000); AID 720532
* marks the source's active call; other numbers are inactive results; ? = inconclusive; nt = not tested or not shown; ! = not confirmed by another sample; [ ] = dose if it differs, or a comment. Calls come from the whole dose curve; tested in HEK293 cells. % is set by controls: 0 for no effect and ±100 for the full control effect; potency is the fitted concentration of half-maximal effect.

SMILES	Lassa entry	MARV entry inh
CC(=O)N[C@@H](CC(=O)N[C@@H](CCC(=O)O)C(=O)O)C(=O)O	5%	3%
CC1O[C@@H](O[C@@H]2C(O)C[C@H](O[C@@H]3C(O)C[C@@H](OC4CC[C@@]5(C)C6CC(O)[C@@]7(C)C(C8=CC(=O)OC8)CC[C@@]7(O)C6CC[C@@H]5C4)OC3C)OC2C)CC(O)[C@H]1O (some centres not stated)	1µM*	0.56µM*
O[C@H]1C[C@H](c2ccc(Cl)cc2)N(Cc2cccs2)C[C@H]1n1cc(C2CC2)nn1	-5%	?
COc1cccc([C@H]2Oc3ccc(OC)cc3C(=NO[C@@H](C)CN3CCCCc4nc(C)c(C)cc43)[C@H]2O)c1	-16%[8.59 µM]	-17%[8.59 µM]
CCCCN1CCC(CCC(=O)c2cc(Cl)c(N)cc2OC)CC1	28µM*!	11µM*
CC(C(O)c1ccc(O)cc1)N1CCC(Cc2ccccc2)CC1 (configuration not stated)	-19%	10µM*
Cc1ccc2c(=O)c3ccccc3n(CCCN)c2c1C	10µM*!	10µM*
COc1ccc(-c2ccc3c(n2)CCCN3CC(O)CN2CCCc3nc(C)c(C)cc32)cc1 (configuration not stated)	12%[8.59 µM]	53%[8.59 µM]
CC(C)=CCc1c2c(c3occ(-c4ccc(O)cc4)c(=O)c3c1O)C=CC(C)(C)O2	?	22µM*
CN(C)CCCn1c(-c2nonc2N)nc2cnccc21	-12%	?
CC#CCN1C(=O)N(C)C(c2ccccc2)C(C(=O)OC)=C1C (configuration not stated)	10%[8.59 µM]	-4%[8.59 µM]
CCc1cc2c(nc1CC)CCN(CCC(C)=NO[C@@H]1O[C@H](COC(C)=O)[C@@H](OC(C)=O)[C@H](OC(C)=O)[C@@H]1OC(C)=O)C2	5%[8.59 µM]	-19%[8.59 µM]
C=CC[C@@H]1C=C[C@H](ON=C[C@@H](C)[C@H](OCc2ccccc2)C(C)C)[C@H](CO)O1	nt	-10%[8.59 µM]
CC(C)COC[C@H](CN(Cc1ccccc1)c1ccccc1)N1CCCC1	-24%[17.8 µM]	6.3µM*
C=C1C(=O)O[C@@H]2[C@H]3O[C@]3(C)CCC=C(C)CC[C@@H]12	22µM*	16µM*
CN(C)CCCN1c2ccccc2Sc2ccccc21	?	7.1µM*
O=C(Oc1ccccc1)[C@H]1O[C@H]1c1ccccc1	nt	34%[8.59 µM]
O=C(Nc1cccc(C(=O)NC2CC2)c1)c1ccccc1	11%	43%
COC(=O)N1C2=C(c3ccccc3[C@@H]1CC(=O)O)[C@@H]1O[C@@H](C2)c2ccccc21	-14%[8.59 µM]	?
CCN1C(=NCc2cc(OC)c(OC)c(OC)c2)NC(c2ccccc2)C(C(=O)OC)=C1C (configuration not stated)	-3%[8.59 µM]	43%[8.59 µM]
COc1ccc(CCN(C)CCCC(C#N)(c2cc(OC)c(OC)c(OC)c2)C(C)C)cc1OC (configuration not stated)	-10%	32µM*
CC(=O)OC[C@H]1O[C@H](CC=NO[C@H](C)CN2CCCCc3nc(C)c(C)cc32)C=C[C@@H]1OC(C)=O	-17%[8.59 µM]	-21%[8.59 µM]
COc1ccc(C(=O)NCc2ccc(OCCN(C)C)cc2)cc1OC	-12%	-17%
O=c1n(-c2ccccc2)c(=O)n2n1CC[C@@H]1C(=NOC[C@@H](O)COCc3ccco3)[C@H]3O[C@H]3[C@@H](O)[C@H]12	-5%[8.59 µM]	-23%[8.59 µM]
C=C(C)CN1CC[C@@]23c4c5ccc(O)c4O[C@H]2c2[nH]c4ccccc4c2C[C@]3(O)[C@@H]1C5	?	22µM*
SMILES	Lassa entry	MARV entry inh
CC=C(C)[C@H](O)C[Si](C)(C)c1ccccc1	-27%[8.59 µM]	-3%[8.59 µM]
COc1cccc(COc2cc(-n3cnc4ccccc43)sc2C(N)=O)c1	?	13µM*
OCc1ccc(-c2nn(Cc3ccccc3)c3ccccc23)o1	?	14µM*
CC(=O)O[C@H]1C[C@H](O[C@H]2[C@@H](O)C[C@H](O[C@H]3[C@@H](O)C[C@H](OC4CC[C@@]5(C)C(CC[C@@H]6[C@@H]5CC[C@]5(C)[C@@H](C7=CC(=O)OC7)[C@@H](O)C[C@]65O)C4)O[C@@H]3C)O[C@@H]2C)O[C@H](C)[C@H]1O[C@@H]1O[C@H](CO)[C@@H](O)[C@H](O)[C@H]1O (some centres not stated)	2.8µM*	?
Oc1cc(O)c2c(c1)O[C@H](c1ccc(O)c(O)c1)[C@@H](O)C2	-8%	9%
C=CCN1CC[C@]23c4c5ccc(O)c4OC2C(=O)CC[C@]3(O)C1C5 (some centres not stated)	6%	11%
Cc1ccccc1CNc1ncnc2c1ncn2[C@@H]1O[C@H](CO)[C@@H](O)[C@H]1O	-4%	25%
CC(=O)O[C@H]1[C@H]2O[C@]23[C@@H]2CC[C@@H]4C[C@@H](O)CC[C@]4(C)[C@H]2CC[C@]3(C)[C@H]1c1ccc(=O)oc1	0.2µM*	0.089µM*
COC(=O)C1=C(C)N(Cc2ccccc2)C(=NCCc2c[nH]c3ccccc23)NC1c1cccc(F)c1 (configuration not stated)	nt	-17%[8.59 µM]
Cc1cc(O)cc(C)c1C=Cc1cncc(C(=O)OC(C)(C)C)c1	nt	-49%
COC(=O)C1=C(C(=O)OC)[C@@H]2N(C)c3ccccc3[C@@]23CCC(=O)N(Cc2cc(OC)c(OC)c(OC)c2)C3=N1	-13%[8.59 µM]	-12%[8.59 µM]
